Key:
Format in all cases: functional
[1] = molecular target: Solute carrier family 2, facilitated glucose transporter member 1 (Homo sapiens) (UniProt P11166); assay: ST_JUDE_LEISH: Cytotoxicity at 2uM final concentration against transgenic Leishmania Mexicana promastigotes LmGLUT1 that are glucose transport deficient and complemented with the human glucose transporter GLUT1. Activity is measured by DNA content using SYBR green in vitro
[2] = molecular target: Hexose transporter 1 (Plasmodium falciparum) (UniProt O97467); assay: ST_JUDE_LEISH: Cytotoxicity at 2uM final concentration against transgenic Leishmania Mexicana promastigotes LmPfHT that are glucose transport deficient and complemented with the Plasmodium falciparum hexose transporter. Activity is measured by DNA content using SYBR green in vitro
[3] = molecular target: Glucose transporter (Leishmania mexicana) (UniProt O61059); assay: ST_JUDE_LEISH: Cytotoxicity at 2uM final concentration against transgenic Leishmania Mexicana promastigotes LmGT2 that are glucose transport deficient and complemented with the L. Mexicana glucose transporter 2. Activity is measured by DNA content using SYBR green in vitro

Solute carrier family 2, facilitated glucose transporter member 1 (Homo sapiens), sequence (P11166 whole entry): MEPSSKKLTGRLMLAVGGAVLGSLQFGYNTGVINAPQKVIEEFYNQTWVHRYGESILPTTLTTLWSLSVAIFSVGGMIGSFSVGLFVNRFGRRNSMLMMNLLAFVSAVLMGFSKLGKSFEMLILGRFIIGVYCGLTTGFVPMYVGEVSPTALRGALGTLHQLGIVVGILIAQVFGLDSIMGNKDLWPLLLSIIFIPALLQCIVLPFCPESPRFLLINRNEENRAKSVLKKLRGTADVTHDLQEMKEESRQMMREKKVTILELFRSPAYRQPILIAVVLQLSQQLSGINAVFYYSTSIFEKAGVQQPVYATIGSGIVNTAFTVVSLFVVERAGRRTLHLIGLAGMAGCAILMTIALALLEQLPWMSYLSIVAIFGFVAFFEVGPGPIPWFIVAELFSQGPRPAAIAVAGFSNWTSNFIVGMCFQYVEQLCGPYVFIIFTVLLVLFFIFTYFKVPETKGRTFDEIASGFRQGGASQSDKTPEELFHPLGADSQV

| SMILES | inhibition [1] [%] | inhibition [2] [%] | inhibition [3] [%] |
| --- | --- | --- | --- |
| NC(=O)c1cccc(C(=O)Nc2cccc(-c3ccc(-c4nc5cc(C(F)(F)F)ccc5[nH]4)cc3)c2)c1 | 0.31 | 4.83 | 2.53 |
| NC(=O)c1cccc(C(=O)Nc2cccc(-c3cccc(-c4nc5cc(C(F)(F)F)ccc5[nH]4)c3)c2)c1 | -0.51 | 0.13 | 0.83 |
| CCNc1cc(C)nc(Nc2ccc(NC(=O)C3CCCC3)cc2)n1 | 8.61 | 6.7 | 3.57 |
| COc1ccc(C(=O)C2CC2CN(C)CCC(O)c2ccc(Cl)c(Cl)c2)cc1 (stereo not drawn) | 1.1 | 1.11 | 4.55 |
| O=C(Nc1ccc(I)cc1)Nc1ccc(Cn2ncc(N3CCCNCC3)c(Cl)c2=O)cc1 | -2.09 | -3.01 | 0.24 |
| c1ccc(CN2CCC(NCc3ccc(-c4cccc(CNC5CCCC5)c4)cc3)CC2)cc1 | 15.8 | 8.03 | 0.89 |
| Cc1ccc(F)cc1S(=O)(=O)N1CCCCC(c2ccc(C(F)(F)F)cc2)=N1 | 7.48 | 5.61 | 8.34 |
| Cc1cccc2nc(-c3cccc(-c4ccc(CNCc5ccccc5)cc4)c3)[nH]c12 | 5.37 | 3.63 | 1.78 |
| COC(=O)C(NC(=O)NC1CCN(c2ccnc(Nc3ccc(F)cc3)n2)C1)c1ccccc1 (stereo not drawn) | -3.11 | -1.97 | -2.66 |
| CCCCC1=CC2C(=O)C(C(=O)OC)=CN=C2C=C1OCc1ccccc1 (stereo not drawn) | -0.41 | -2.57 | -1.77 |
| COc1cc2ccccc2c(CNCCCCCCNCc2c(OC)c(OC)cc3ccccc23)c1OC | 4.39 | 3.44 | 1.23 |
| COc1cc(CNC[C@@H](O)[C@H](Cc2ccccc2)NC(=O)c2cc(C3CCCC3)cc(N3CCCCS3(=O)=O)c2)cc(OC)c1 | 5.15 | 5.6 | 6.05 |
| COc1cc(NC(=O)c2cccc([N+](=O)[O-])c2)cc(S(=O)(=O)c2ccc(Cl)cc2)c1 | -0.46 | -1.02 | 0.68 |
| CCCCCCN1CCCN(Cc2ccc(C(=O)Nc3ccc(CCC)cc3)cc2)CC1 | 9.31 | 7.71 | 7.37 |
| O=C(/C=C/c1cccc(Cl)c1)NCCCCCN1CCC(c2c[nH]c3ccccc23)CC1 | 3.67 | 6.67 | 0.06 |
| COc1ccc(NS(=O)(=O)c2ccc(Oc3nc(C)nc4sc5c(c34)CCCC5)cc2)cc1 | 3.13 | 3.7 | 2.29 |
| CCOC(=O)CCCc1cc(NC2CCN(C)CC2)nc(Nc2ccc(C)cc2)n1 | -2.45 | 0.71 | -2.59 |
| CC(=O)Nc1cccc(CNCc2ccc(-c3cnc(N4CCCC(c5ccccc5)C4)nc3)cc2)c1 (stereo not drawn) | 4.23 | 2.57 | 2.2 |
| CN(C)CCN(C)Cc1cccc(-c2ccc3c(Nc4ccc(F)cc4Cl)ccnc3c2)c1 | 1.88 | 4.55 | 12.7 |
| CC(C)NC(=O)c1cccc(-c2cccc(OCCN3CCSCC3c3ccccc3)c2)c1 (stereo not drawn) | 10.4 | 9.35 | 8.53 |
| CN(C)c1cccc2c1nc(-c1ccc3c(c1)CCO3)n2CCNCc1ccccc1 | 11.7 | 8.56 | 5.57 |
| O=C(Nc1cc(Cl)ccc1-n1cncn1)C1(c2ccccc2)CC1 | 2.59 | 6.43 | 5.68 |
| O=C(NCCCN1CCC(Cc2ccccc2)CC1)c1cc2c(Cl)nc3ccccc3c2s1 | 0.05 | 1.9 | -0.45 |

| SMILES | inhibition [1] [%] | inhibition [2] [%] | inhibition [3] [%] |
| --- | --- | --- | --- |
| Cc1ccc(Oc2ccc(NC(=O)CNc3ccccc3N3CCCC3=O)cc2)cc1 | 6 | 6.14 | 5.01 |
| Cc1c(CNCCCNc2cc(=O)c3ccccc3[nH]2)sc(/C=N/O)c1Br | 5.48 | 3.79 | 5.31 |
| CCCNCc1ccc(-c2ccc(CNC3Cc4ccccc4C3)cc2)nc1 | -0.04 | 2.5 | 1.53 |
| COc1ccc(NS(=O)(=O)c2ccc(C(=O)Nc3ccc(OC(F)(F)F)cc3)cc2)cc1N1CCN(CC2CC2)CC1 | 6.41 | 5.3 | 4.14 |
| Cc1cc(N2C(N)=NC(N)=NC2(C)C)ccc1Cl | 0.08 | -0.81 | -0.97 |
| COc1ccc2c(=O)ccn(CCN3CCC(NCc4ccc5c(n4)NC(=O)CS5)CC3)c2c1 | 3.6 | 2.3 | 3.24 |
| COc1ccc2nc3cc(Cl)ccc3c(NCCCCNc3c4ccc(Cl)cc4nc4ccc(OC)cc34)c2c1 | 11.8 | 12.5 | 9.15 |
| COc1ccc(NC(=O)c2ccc(NC(=O)c3ccc(Cl)cc3)cc2)cc1N1CCN(C)CC1 | 4.33 | 4.66 | 3.5 |
| O=C(Nc1ccc(-c2csc(-c3nc4ccccc4[nH]3)c2)cc1)Nc1ccsc1 | 1.71 | 0.76 | 0.44 |
| CS(=O)(=O)c1cccc(-c2ccc3oc(C(N)=O)c(NC(=O)c4cccs4)c3c2)c1 | 7.71 | 6.5 | 5.71 |
| COc1ccc(S(=O)(=O)NCC2CCCN(CCCCCNC(=O)/C=C/c3ccc(Cl)c(Cl)c3)C2)cc1 (stereo not drawn) | 0.97 | 0.66 | 3.47 |
| COC(=O)C1(NC(=O)c2ccc(-n3nc(C)c(-c4ccccc4)c3N)cc2)CCCC1 | 2.04 | 2.33 | 2.55 |
| COc1cccc(Nc2nnc(SCC(=O)NNC(=O)c3ccccn3)s2)c1 | 0.56 | 2.27 | -1.42 |
| CCNc1cc(CC)nc(Nc2ccc(C)cc2)n1 | 33.4 | 28.9 | 17.9 |
| Fc1ccc2[nH]c(-c3ccc(-c4cccc(CN5CCN(CCN6CCOCC6)CC5)c4)cc3)nc2c1 | 4.48 | 3.16 | 1.99 |
| O=C(NC1CCCC1)c1ccc(N2CCC(NCc3cccc(C(F)(F)F)c3)CC2)cc1 | -0.33 | -0.97 | 0.59 |
| N#Cc1ccc(Cn2ccc3c4c(N)nc(N)nc4ccc32)cc1 | 82.6 | 84.2 | 77.7 |
| Cc1ccc(Nc2nc3cc(Nc4ccnc(Nc5ccc(CS(C)(=O)=O)cc5)n4)ccc3o2)cc1 | 9.35 | 9.37 | 5.97 |
| Nc1nccc2ccc(-c3ccc(OCc4ccccc4)cc3)cc12 | 0.87 | 2.36 | 1.39 |
| COc1ccc2nccc([C@@H](O)CN3CCC(NCc4ccc5c(c4)N(C)C(=O)CO5)CC3)c2c1 | 0.27 | 0.25 | 0.03 |
| COc1ccc(-c2ccc(NC(=O)c3ccc(Cl)cc3)cc2)cc1CN(C)CCO | 4.1 | 3.45 | -0.68 |
| CC1CCC(NCc2c(O)ccc3ccccc23)CC1 (stereo not drawn) | 2.01 | 1.89 | 2.46 |
| O=C(O[C@@H]1CN[C@H](C#Cc2cc3ncnc(Nc4ccc5c(cnn5Cc5cccc(F)c5)c4)c3s2)C1)N1CCCC1 | 1.37 | 0.19 | -1.8 |

— ChEMBL document CHEMBL3433997, “St. Jude Leishmania screening dataset” (2016)
